Laboratory results as given in PubChem BioAssay (NCI).
This is part of a sample that, as a whole, favours compounds with a hit. Of some 79,000 tested, about 15% had one in any assay. No stated cut-off is given here; in the data, active means growth inhibition above about 70%; inactive means the rest.

Assays:
[1] = NCI Yeast Anticancer Drug Screen. Data for the rad50 strain (AID 155);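 further: 0% = growth of vehicle-only cultures of the same strain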; details: S. cerevisiae rad50 strain growth inhibition; at 50.0 µM; stronger effect = higher value
How it was run: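 Readout: growth inhibition relative to vehicle-treated cultures. Compound exposure was carried out in a genetically defined yeast strain deficient in DNA damage repair.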

[2] = NCI Yeast Anticancer Drug Screen. Data for the mec2-1 strain (AID 157); details: S. cerevisiae mec2-1 strain, at 50.0 µM, stronger effect = higher value
How it was run: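 Vehicle-treated cultures served as reference for growth inhibition of compound-exposed mec2-1 yeast.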

[3] = NCI Yeast Anticancer Drug Screen. Data for the sgs1 mgt1 strain (AID 161);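 further: 0% = growth of cultures given vehicle only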; details: S. cerevisiae sgs1 mgt1 strain, at 50.0 µM, stronger effect = higher value
How it was run: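 Genetically altered yeast, compound exposure, growth inhibition relative to vehicle.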

[4] = NCI Yeast Anticancer Drug Screen. Data for the cln2 rad14 strain (AID 165);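 further: 0% = growth equal to vehicle treated cultures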; details: S. cerevisiae cln2 rad14 strain, at 50.0 µM, stronger effect = higher value
How it was run: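 Each compound was tested on cln2 rad14 yeast. Inhibition of growth was calculated against vehicle-exposed controls.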

[5] = NCI Yeast Anticancer Drug Screen. Data for the bub3 strain (AID 167); details: S. cerevisiae bub3 mutant strain, at 50.0 µM, stronger effect = higher value
How it was run: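 Readout: yeast growth inhibition, expressed relative to vehicle-only wells. The test organism is a mutant strain from a panel with lesions in DNA repair or checkpoint genes.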

[6] = NCI Yeast Anticancer Drug Screen. Data for the mlh1 rad18 strain (AID 175); details: S. cerevisiae mlh1 rad18 strain growth inhibition; at 50.0 µM; stronger effect = higher value
How it was run: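 Vehicle-treated cultures served as the reference for growth inhibition in a yeast strain carrying DNA damage repair alterations exposed to each compound.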

Measured: growth inhibition

OCC(CO)=C1c2ccccc2-c2ccccc21
inactive: [1] 11% | [2] -6.2% | [3] -8.15% | [4] -28.8% | [5] -1.5% | [6] 5.55%

CN1C(=O)N(C)C2=NC(=O)N(C)C2(C(Cl)(Cl)Cl)C1=O (configuration not stated)
inactive: [1] 45.3% | [2] 32.2% | [3] 47.4% | [4] 24.6% | [5] 21.6% | [6] 58%

COc1cccc(C2c3cc4c(cc3OC(N3CCOCC3)C2C)OCO4)c1OC (configuration not stated)
inactive: [1] -25.4% | [2] -10.1% | [3] -7.85% | [4] 2.55% | [5] -2.05% | [6] -6.1%

CCN(CC)CCOc1cc(C)ccc1C(C)C
inactive: [1] -6.05% | [2] -12.6% | [3] 2.95% | [4] -32% | [5] -8.1% | [6] 26.4%

CCCCCCCCCCCCCCCCOc1ccc(OCCCCCCCCCCCCCCC)cc1
inactive: [1] 42.2% | [2] -8.2% | [3] 31.6% | [4] -24.7% | [5] 5.35% | [6] -1.1%

COc1ccc(N=Cc2ccc(N(CCC#N)S(=O)(=O)c3ccccc3)cc2C)cc1
inactive: [1] -9.4% | [2] -10.8% | [3] 5.5% | [4] 13.4% | [5] -16.8% | [6] -10%

O=C(NCc1ccccc1)c1cc(Cl)ccc1O
inactive: [1] -20.3% | [2] -7.1% | [3] -7.65% | [4] -37.4% | [5] 0.95% | [6] 5.35%

CC(COC(=O)c1ccc(N)cc1)NC1CCCCC1 (configuration not stated)
inactive: [1] -8.2% | [2] 1.1% | [3] 19.6% | [4] 13.7% | [5] -2.25% | [6] -16.6%

O=C(/C=C/c1ccc2c(c1)OCO2)C1CC1
inactive: [1] 6.45% | [2] 11.1% | [3] 28.2% | [4] 8.25% | [5] 27.7% | [6] 16.9%

COc1ccc(CCN=C(N)CCl)cc1
inactive: [1] 11.8% | [2] 10.8% | [3] 7.4% | [4] 6.65% | [5] 18.9% | [6] -2%

O=C1O/C(=C(/Cl)c2cccc3ccccc23)c2ccccc21
inactive: [1] -40.2% | [2] -67.8% | [3] -38.4% | [4] 9.55% | [5] -16.9% | [6] -38%

COc1ccc2c(c1)OCCN(C)OC2c1ccccc1 (configuration not stated)
inactive: [1] -7.65% | [2] -4.6% | [3] -10.2% | [4] 0.5% | [5] 11.1% | [6] -1.5%

NC(=O)C(N)Cc1ccc(OCc2ccccc2)c(OCc2ccccc2)c1 (configuration not stated)
inactive: [1] 1.4% | [2] 3.35% | [3] 7.3% | [4] -12.8% | [5] 2.45% | [6] 26.2%

C1=Cc2ccccc2Nc2ccccc21
inactive: [1] -1.9% | [2] -7.35% | [3] -10.8% | [4] 1.65% | [5] -11.9% | [6] -23.5%

COC(=O)C1CC(=C(C)C)CCC1=O (configuration not stated)
inactive: [1] 11.1% | [2] 2.15% | [3] 0.4% | [4] 11.2% | [5] 8.7% | [6] -1.7%

O=C1c2ccccc2C(=O)C1(c1ccccn1)[N+](=O)[O-]
inactive: [1] 5.55% | [2] 1.45% | [3] -0.2% | [4] 2% | [5] 13.6% | [6] 3.95%

O=C(O)c1ccc(SSc2ccc(C(=O)O)cn2)nc1
inactive: [1] 9.9% | [2] 19.1% | [3] -13.3% | [4] -8.5% | [5] 6.7% | [6] 14.9%

CCOC(=O)c1c[nH]c2cc3c(cc2c1=O)CCS3
inactive: [1] -27.4% | [2] -57% | [3] -1.45% | [4] 3.95% | [5] 9% | [6] -7.35%

CC(C)[C@@H]1CC[C@@H](C)C[C@H]1N
inactive: [1] -16.7% | [2] 7.8% | [3] -8.85% | [4] -35.5% | [5] 3.95% | [6] -11.2%

Cc1c(O)cc(O)c(C=O)c1C
inactive: [1] 6.05% | [2] -4.2% | [3] 16.1% | [4] 4.5% | [5] -2.45% | [6] 3.1%

O=C1C=C2CCCCCCCC(C1)C2 (configuration not stated)
inactive: [1] 11.8% | [2] 1.1% | [3] 2.25% | [4] -1.75% | [5] -1.15% | [6] 3.2%

NC(=O)N/N=C/c1ccc2oc3ccccc3c2c1
inactive: [1] 40.2% | [2] 19.1% | [3] 18.4% | [4] 16.5% | [5] 18.4% | [6] 44.5%

Cc1ccc(S(=O)(=O)OCC2OC(CCCO)C/C([Si](C)(C)C)=C\CC2Cl)cc1 (configuration not stated)
inactive: [1] 48.8% | [2] 19.9% | [3] 38.2% | [4] 31.6% | [5] 34.5% | [6] 19.4%

O=C1CCC(C(=O)O)N1 (configuration not stated)
inactive: [1] -9.2% | [2] 4.7% | [3] -20.9% | [4] 1.15% | [5] 7.7% | [6] -7.8%

Brc1cccc2ccccc12
inactive: [1] 23.6% | [2] -13.9% | [3] 0.7% | [4] -38% | [5] -12.3% | [6] 6.85%

COc1ccc2c(N=[N+]=[N-])c(-c3ccccc3)c(=O)oc2c1
inactive: [1] 11.8% | [2] 2.6% | [3] 35.6% | [4] 17.2% | [5] 3.15% | [6] 30.9%

CCCC/C(C)=N/NC(N)=S
inactive: [1] 2.3% | [2] -4.3% | [3] -4.3% | [4] -2.65% | [5] -15.9% | [6] 1.9%

COC(=O)C(C#N)=C(C)C
inactive: [1] 2.3% | [2] -23.6% | [3] 16.9% | [4] 19.9% | [5] 0.05% | [6] 7.95%

CCN1CCCCC(=N\O)/C(=N/O)CCCC1
inactive: [1] -12.8% | [2] -12.2% | [3] -20.1% | [4] -4.2% | [5] -51.6% | [6] -11.8%

O=C1CCC2(CC1)SCCCS2
inactive: [1] -0.6% | [2] -21.5% | [3] -16.1% | [4] 20.9% | [5] -7.3% | [6] -17.1%

Cc1ccc(CC(=S)N2CCOCC2)cc1
inactive: [1] 19.8% | [2] 24.2% | [3] 10.8% | [4] 10.9% | [5] 25.2% | [6] 16.6%

OC1c2c(ccc3ccccc23)CCC1N1CCCCC1 (configuration not stated)
inactive: [1] 12.6% | [2] -4.45% | [3] 0.9% | [4] -34.5% | [5] -13.4% | [6] -5%

CSc1ncc2c(n1)-c1ccccc1OC2N1CCOCC1 (configuration not stated)
inactive: [1] -4.95% | [2] 8.1% | [3] -1.65% | [4] -9.55% | [5] -18.4% | [6] 40.7%

COc1ccc(C2C(=O)c3ccc(OC)cc3OC2c2cccnc2)cc1 (configuration not stated)
inactive: [1] 14.9% | [2] -8.8% | [3] 53.7% | [4] 29.6% | [5] 45.8% | [6] 25.2%

CC(=O)Oc1cc(Cl)c(Cl)cc1Cl
inactive: [1] 19.9% | [2] 29.9% | [3] -5.65% | [4] -30.4% | [5] -16.4% | [6] -2.1%

CCOC(=O)C(=Cc1ccc(Oc2ccccc2)cc1)C(=O)OCC
inactive: [1] 39.4% | [2] -6% | [3] 22.1% | [4] 24.8% | [5] 6.1% | [6] 7%

C[C@]12CCC3c4ccc(OC(=O)c5ccccc5)cc4CC[C@H]3C1CC[C@@H]2OC(=O)C12OC1CCC2=O (some centres not stated)
inactive: [1] -5.4% | [2] -35.5% | [3] -7.55% | [4] 1.75% | [5] -27.9% | [6] -9.85%

CC(=O)OC12C=CC(=O)N1c1ccccc1C(=O)O2 (configuration not stated)
inactive: [1] 18.4% | [2] 8.8% | [3] 25% | [4] 29.2% | [5] 13.8% | [6] 42.4%

COc1ccc(/C=C/C(=O)c2sc(NC(=S)NC(=O)c3ccccc3F)nc2C)cc1OC
inactive: [1] 21.1% | [2] 8.5% | [3] 37.6% | [4] 30.1% | [5] 30.9% | [6] 22.9%

CC(=O)C(CCCCCCCCCCC(C(C)=O)C(C)=O)C(C)=O
inactive: [1] -9.3% | [2] -2.75% | [3] -5.05% | [4] -38.6% | [5] -6% | [6] -10.2%

CC(C)C(C(=O)O)N(C)C(=O)c1cnc2ccccc2n1 (configuration not stated)
inactive: [1] 9.1% | [2] -1.2% | [3] -0.6% | [4] 22.9% | [5] 17.6% | [6] -6.2%

Cc1ccc(NC(=O)Oc2ccc(C#N)cc2)cc1Cl
inactive: [1] 9.45% | [2] 5.85% | [3] 21.1% | [4] 17.8% | [5] 29.8% | [6] 27.1%
